Tests used:
Assay in all cases: DAPPL (digital affinity profiling via proximity ligation, sequencing); 10 mM Tris-HCl pH 7.5, 50 mM NaCl, 1 mM DTT, 4% glycerol, room temperature, 30 min; GST-TFs on glutathione beads, 16-mer random dsDNA library, 0.1% formaldehyde crosslink after washing; high values mean tight binding
Details in all cases: protein: recombinant; tags: N-terminal GST; dsDNA, one strand shown
ELK1 = target: T1, ELK1 (Homo sapiens, UniProt P19419 1-428)
T1 sequence: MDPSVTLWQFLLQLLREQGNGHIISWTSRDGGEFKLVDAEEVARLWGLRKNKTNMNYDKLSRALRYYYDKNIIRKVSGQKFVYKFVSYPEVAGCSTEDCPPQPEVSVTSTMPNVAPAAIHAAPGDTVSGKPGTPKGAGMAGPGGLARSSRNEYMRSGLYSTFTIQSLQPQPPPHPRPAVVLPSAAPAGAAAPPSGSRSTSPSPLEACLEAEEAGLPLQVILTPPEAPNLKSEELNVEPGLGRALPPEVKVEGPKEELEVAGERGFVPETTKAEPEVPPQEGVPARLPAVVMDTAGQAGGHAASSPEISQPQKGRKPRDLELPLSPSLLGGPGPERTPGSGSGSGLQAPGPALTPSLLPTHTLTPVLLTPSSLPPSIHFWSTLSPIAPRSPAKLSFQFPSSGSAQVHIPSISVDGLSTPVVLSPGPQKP
Procedure, shortened: (§1)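 Yeast served to express human transcription factors as GST fusions, which were then captured on glutathione beads and labelled with DNA barcodes. Pooled with a tag-only sample, they were incubated with 200 nmole of a 16-mer random double-stranded DNA library for 30 min at room temperature in Tris/NaCl/DTT/glycerol buffer, washed, crosslinked with 0.1% formaldehyde, ligated by proximity, amplified by PCR and sequenced. Dividing each hexamer's read frequency for a factor by its frequency for the tag-only sample gives the binding signal.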

GABPA = target: T2, GABPA (Homo sapiens, UniProt Q06546 1-454)
T2 sequence: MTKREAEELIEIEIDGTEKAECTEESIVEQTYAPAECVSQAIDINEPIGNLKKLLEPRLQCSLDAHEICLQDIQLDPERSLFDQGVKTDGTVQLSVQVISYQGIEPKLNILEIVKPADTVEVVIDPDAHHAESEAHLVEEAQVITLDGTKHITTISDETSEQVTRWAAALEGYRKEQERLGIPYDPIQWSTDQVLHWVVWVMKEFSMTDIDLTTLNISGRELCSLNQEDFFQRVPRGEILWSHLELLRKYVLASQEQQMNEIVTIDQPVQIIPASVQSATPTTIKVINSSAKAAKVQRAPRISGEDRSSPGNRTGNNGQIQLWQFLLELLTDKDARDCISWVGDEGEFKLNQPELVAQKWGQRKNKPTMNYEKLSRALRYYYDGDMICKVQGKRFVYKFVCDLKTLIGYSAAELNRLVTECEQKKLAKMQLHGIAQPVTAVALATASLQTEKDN
Procedure, shortened: as §1

ERG = target: T3, ERG (Homo sapiens, UniProt P11308 1-479)
T3 sequence: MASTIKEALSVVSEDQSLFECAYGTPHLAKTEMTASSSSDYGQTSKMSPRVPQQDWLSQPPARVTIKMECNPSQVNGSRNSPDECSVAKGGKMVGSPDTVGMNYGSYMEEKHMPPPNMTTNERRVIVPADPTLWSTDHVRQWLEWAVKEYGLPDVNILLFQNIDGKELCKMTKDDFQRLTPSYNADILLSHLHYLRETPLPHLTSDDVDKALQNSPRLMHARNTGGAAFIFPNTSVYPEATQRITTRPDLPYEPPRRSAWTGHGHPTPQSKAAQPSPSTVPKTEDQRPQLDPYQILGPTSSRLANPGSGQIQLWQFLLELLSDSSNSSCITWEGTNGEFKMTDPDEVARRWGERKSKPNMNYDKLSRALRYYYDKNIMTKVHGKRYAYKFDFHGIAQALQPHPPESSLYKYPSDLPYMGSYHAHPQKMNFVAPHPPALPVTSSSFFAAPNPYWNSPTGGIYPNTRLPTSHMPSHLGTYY
Procedure, shortened: as §1

ELF1 = ELF1 (Homo sapiens, UniProt P32519 1-619)
ELF1, sequence (P32519 whole entry): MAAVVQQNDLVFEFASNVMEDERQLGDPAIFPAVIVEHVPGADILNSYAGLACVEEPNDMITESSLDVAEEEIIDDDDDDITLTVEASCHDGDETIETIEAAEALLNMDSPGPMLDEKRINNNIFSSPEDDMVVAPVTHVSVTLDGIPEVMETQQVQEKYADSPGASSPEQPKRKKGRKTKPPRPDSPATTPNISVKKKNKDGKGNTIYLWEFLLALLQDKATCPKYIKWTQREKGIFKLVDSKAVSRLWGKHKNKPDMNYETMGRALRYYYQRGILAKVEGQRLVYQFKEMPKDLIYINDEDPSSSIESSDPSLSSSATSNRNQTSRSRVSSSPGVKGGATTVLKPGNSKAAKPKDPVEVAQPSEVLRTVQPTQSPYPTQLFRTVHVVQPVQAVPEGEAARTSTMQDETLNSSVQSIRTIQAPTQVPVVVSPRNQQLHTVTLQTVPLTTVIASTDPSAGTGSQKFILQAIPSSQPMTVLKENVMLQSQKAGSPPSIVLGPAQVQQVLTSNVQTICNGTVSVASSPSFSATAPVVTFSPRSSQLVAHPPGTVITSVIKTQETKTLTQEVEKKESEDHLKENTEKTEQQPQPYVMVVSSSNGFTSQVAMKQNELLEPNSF
Procedure, shortened: as §1

EHF = target: T4, EHF (Homo sapiens, UniProt Q9NZC4 1-300)
T4 sequence: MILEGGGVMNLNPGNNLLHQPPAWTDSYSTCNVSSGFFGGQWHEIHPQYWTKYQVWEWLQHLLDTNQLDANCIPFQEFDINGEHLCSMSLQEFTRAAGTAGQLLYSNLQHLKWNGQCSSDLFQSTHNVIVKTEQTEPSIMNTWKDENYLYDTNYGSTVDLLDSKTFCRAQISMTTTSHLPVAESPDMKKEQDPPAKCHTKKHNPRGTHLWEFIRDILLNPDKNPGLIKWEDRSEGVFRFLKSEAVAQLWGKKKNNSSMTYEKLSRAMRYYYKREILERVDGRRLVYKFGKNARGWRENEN
Procedure, shortened: as §1

SPIB = SPIB (Homo sapiens, UniProt Q01892 1-262)
SPIB, sequence (Q01892 whole entry): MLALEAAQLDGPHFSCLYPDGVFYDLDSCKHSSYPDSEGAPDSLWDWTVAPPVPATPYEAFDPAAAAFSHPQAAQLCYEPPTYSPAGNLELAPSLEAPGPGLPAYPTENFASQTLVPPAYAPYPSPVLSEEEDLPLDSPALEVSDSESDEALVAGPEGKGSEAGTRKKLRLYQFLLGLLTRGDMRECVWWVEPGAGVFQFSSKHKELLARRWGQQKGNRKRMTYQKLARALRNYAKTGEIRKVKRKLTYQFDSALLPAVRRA
Procedure, shortened: as §1

FEV = target: T5, FEV (Homo sapiens, UniProt Q99581 1-238)
T5 sequence: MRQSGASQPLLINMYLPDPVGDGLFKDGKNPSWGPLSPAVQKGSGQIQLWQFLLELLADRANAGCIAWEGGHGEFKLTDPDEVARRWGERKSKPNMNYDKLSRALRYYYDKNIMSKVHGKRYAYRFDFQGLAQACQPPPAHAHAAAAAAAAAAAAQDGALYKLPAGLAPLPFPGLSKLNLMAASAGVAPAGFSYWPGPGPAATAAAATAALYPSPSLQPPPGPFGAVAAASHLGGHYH
Procedure, shortened: as §1

ETV5 = ETV5 (Homo sapiens, UniProt P41161 1-510)
ETV5, sequence (P41161 whole entry): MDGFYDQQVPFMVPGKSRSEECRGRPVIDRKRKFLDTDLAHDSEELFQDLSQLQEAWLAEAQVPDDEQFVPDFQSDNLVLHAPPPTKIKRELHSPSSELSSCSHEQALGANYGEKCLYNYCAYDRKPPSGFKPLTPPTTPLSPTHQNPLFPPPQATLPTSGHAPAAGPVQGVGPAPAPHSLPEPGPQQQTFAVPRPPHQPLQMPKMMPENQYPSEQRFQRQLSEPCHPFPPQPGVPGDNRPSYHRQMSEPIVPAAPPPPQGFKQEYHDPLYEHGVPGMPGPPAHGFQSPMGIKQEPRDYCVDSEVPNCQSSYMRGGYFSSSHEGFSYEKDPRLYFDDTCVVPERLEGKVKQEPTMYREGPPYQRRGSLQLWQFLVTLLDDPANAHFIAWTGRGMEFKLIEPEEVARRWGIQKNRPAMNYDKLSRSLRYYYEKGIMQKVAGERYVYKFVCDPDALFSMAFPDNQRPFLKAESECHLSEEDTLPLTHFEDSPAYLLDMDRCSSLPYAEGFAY
Procedure, shortened: as §1

ELF4 = ELF4 (Homo sapiens, UniProt Q99607 1-663)
ELF4, sequence (Q99607 whole entry): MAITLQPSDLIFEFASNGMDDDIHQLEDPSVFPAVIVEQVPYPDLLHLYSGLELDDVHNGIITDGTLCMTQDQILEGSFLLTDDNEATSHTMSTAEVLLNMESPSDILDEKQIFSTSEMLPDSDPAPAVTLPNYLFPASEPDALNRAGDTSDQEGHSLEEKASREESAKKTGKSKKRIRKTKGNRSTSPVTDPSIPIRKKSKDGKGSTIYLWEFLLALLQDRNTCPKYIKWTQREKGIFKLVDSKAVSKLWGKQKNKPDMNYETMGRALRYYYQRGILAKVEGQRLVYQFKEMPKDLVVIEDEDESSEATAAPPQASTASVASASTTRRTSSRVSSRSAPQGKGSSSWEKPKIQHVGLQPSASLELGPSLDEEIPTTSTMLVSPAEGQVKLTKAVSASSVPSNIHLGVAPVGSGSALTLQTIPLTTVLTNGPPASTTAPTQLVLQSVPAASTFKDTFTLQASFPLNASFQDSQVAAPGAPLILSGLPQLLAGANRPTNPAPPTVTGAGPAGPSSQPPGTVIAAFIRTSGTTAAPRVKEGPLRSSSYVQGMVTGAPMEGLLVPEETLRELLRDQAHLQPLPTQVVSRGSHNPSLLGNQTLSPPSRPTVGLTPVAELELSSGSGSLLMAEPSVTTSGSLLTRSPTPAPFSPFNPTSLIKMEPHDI
Procedure, shortened: as §1

ELK4 = target: T6, ELK4 (Homo sapiens, UniProt P28324-2 1-405)
T6 sequence: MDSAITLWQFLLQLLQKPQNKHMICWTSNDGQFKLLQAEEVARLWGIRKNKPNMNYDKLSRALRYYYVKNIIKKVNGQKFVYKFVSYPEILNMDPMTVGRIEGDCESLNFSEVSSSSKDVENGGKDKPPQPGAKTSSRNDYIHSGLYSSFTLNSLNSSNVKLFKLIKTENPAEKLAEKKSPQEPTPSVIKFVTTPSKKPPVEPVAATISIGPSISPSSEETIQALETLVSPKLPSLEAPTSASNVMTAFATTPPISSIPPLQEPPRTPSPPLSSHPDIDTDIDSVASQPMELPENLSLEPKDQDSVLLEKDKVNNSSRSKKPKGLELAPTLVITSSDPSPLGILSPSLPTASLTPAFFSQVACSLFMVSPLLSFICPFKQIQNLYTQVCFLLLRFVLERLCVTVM
Procedure, shortened: as §1

ETV2 = target: T7, ETV2 (Homo sapiens, UniProt O00321 1-342)
T7 sequence: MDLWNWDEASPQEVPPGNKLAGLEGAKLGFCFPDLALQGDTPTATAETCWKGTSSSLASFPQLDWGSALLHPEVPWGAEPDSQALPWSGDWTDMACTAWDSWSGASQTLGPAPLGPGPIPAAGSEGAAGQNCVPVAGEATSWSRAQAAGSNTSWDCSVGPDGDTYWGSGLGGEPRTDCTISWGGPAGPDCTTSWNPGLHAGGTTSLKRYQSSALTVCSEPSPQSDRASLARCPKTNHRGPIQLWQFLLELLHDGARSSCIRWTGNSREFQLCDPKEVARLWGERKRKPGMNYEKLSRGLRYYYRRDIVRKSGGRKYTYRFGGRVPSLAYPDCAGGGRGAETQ
Procedure, shortened: as §1

ELF3 = target: T8, ELF3 (Homo sapiens, UniProt P78545 1-371)
T8 sequence: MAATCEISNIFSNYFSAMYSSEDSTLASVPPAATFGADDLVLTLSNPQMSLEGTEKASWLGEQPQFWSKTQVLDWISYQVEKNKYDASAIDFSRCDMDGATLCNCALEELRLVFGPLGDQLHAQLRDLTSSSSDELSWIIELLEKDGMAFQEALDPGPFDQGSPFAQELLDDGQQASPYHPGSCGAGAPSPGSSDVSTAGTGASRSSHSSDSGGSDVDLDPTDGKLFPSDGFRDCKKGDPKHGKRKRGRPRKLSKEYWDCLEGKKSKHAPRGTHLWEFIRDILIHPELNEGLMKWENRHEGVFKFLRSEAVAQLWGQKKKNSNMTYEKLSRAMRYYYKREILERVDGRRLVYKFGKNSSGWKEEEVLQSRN
Procedure, shortened: as §1

ETV1 = ETV1 (Homo sapiens, UniProt P50549 1-477)
ETV1, sequence (P50549 whole entry): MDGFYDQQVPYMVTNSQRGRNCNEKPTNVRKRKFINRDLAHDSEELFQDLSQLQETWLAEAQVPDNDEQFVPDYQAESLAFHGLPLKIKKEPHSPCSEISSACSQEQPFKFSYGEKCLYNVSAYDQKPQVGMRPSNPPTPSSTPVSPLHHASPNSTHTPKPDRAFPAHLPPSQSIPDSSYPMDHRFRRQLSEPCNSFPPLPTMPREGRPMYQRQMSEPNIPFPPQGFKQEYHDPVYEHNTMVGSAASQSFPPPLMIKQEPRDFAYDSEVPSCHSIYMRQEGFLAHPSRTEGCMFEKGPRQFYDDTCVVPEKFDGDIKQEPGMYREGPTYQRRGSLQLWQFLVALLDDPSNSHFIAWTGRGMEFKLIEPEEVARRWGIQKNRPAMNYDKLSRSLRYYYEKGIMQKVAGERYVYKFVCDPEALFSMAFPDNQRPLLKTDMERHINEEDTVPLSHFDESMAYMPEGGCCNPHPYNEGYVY
Procedure, shortened: as §1

ERF = target: T9, ERF (Homo sapiens, UniProt P50548 1-548)
T9 sequence: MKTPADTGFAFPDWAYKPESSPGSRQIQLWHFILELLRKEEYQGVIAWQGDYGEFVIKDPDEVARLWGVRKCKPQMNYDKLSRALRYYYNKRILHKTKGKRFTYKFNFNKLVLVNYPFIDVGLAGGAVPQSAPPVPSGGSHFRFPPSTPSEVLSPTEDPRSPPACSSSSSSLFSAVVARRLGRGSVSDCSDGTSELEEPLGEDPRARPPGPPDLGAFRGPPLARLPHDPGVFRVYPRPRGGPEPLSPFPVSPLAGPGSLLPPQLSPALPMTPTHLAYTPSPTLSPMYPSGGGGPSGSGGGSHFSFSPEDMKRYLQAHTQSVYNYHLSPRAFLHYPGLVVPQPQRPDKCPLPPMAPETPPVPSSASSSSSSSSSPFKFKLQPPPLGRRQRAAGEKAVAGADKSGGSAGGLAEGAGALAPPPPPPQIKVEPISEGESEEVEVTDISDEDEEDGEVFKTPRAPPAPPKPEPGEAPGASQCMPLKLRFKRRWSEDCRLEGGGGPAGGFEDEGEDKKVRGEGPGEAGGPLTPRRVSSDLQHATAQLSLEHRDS
Procedure, shortened: as §1

ETV3L = target: T10, ETV3L (Homo sapiens, UniProt Q6ZN32 1-361)
T10 sequence: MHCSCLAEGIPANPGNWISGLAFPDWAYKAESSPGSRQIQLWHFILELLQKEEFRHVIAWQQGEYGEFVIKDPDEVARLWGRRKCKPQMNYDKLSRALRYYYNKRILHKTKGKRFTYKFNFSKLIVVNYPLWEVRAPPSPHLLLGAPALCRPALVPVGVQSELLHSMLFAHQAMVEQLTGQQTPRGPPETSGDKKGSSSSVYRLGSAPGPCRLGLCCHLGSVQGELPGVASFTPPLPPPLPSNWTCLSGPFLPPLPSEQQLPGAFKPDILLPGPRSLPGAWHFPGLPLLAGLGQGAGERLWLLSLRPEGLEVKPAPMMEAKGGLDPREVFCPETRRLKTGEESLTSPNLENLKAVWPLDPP
Procedure, shortened: as §1

ETS2 = target: T11, ETS2 (Homo sapiens, UniProt P15036 1-469)
T11 sequence: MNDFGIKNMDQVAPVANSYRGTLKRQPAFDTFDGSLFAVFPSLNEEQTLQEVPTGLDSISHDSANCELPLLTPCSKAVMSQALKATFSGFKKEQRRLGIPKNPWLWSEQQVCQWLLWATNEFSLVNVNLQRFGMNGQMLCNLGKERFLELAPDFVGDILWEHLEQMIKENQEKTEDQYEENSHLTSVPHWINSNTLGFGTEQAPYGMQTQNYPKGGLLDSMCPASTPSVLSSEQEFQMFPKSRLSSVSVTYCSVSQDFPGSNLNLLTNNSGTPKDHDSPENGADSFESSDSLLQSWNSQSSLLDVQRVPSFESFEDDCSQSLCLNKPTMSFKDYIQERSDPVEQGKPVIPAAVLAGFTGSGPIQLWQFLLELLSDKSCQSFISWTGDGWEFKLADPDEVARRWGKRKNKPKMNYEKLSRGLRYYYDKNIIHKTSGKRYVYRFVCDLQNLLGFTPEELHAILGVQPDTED
Procedure, shortened: as §1

ETV7 = target: T12, ETV7 (Homo sapiens, UniProt Q9Y603 1-341)
T12 sequence: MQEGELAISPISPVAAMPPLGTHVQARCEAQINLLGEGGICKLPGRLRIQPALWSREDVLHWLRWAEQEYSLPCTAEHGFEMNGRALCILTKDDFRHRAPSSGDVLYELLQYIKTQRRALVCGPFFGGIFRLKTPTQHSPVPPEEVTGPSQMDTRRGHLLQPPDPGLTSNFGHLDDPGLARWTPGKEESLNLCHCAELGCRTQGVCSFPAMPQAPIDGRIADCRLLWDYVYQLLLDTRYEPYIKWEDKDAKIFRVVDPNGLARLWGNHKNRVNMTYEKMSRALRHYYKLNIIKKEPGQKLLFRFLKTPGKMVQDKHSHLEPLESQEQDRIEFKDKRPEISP
Procedure, shortened: as §1

ETV3 = target: T13, ETV3 (Homo sapiens, UniProt P41162-2 1-143)
T13 sequence: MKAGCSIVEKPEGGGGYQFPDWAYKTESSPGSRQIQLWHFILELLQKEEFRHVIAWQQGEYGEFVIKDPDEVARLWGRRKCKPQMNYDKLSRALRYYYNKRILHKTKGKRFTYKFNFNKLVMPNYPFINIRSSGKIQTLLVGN
Procedure, shortened: as §1

ETV6 = ETV6 (Homo sapiens, UniProt P41212 1-452)
ETV6, sequence (P41212 whole entry): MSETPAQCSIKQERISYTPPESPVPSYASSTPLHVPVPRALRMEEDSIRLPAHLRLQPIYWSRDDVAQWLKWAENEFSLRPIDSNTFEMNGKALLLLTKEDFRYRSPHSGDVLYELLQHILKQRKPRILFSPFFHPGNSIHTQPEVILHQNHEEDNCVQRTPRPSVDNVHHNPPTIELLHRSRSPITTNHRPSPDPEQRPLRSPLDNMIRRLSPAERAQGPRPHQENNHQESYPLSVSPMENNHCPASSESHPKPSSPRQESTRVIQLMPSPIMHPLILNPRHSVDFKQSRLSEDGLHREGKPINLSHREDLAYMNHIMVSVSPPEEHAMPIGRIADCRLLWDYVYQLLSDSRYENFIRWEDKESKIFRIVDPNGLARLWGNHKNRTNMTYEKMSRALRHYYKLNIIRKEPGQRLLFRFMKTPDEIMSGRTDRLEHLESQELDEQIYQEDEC
Procedure, shortened: as §1

CATCAT
binding signal (ELK1): 1.06 fold enrichment (6-mer frequency, TF over GST control) | binding signal (GABPA): 1.09 fold enrichment (6-mer frequency, TF over GST control) | binding signal (ERG): 1.08 fold enrichment (6-mer frequency, TF over GST control) | binding signal (ELF1): 1.15 fold enrichment (6-mer frequency, TF over GST control) | binding signal (EHF): 1.07 fold enrichment (6-mer frequency, TF over GST control) | binding signal (SPIB): 1.09 fold enrichment (6-mer frequency, TF over GST control) | binding signal (FEV): 1.09 fold enrichment (6-mer frequency, TF over GST control) | binding signal (ETV5): 1.09 fold enrichment (6-mer frequency, TF over GST control) | binding signal (ELF4): 1.07 fold enrichment (6-mer frequency, TF over GST control) | binding signal (ELK4): 1.11 fold enrichment (6-mer frequency, TF over GST control) | binding signal (ETV2): 1.22 fold enrichment (6-mer frequency, TF over GST control) | binding signal (ELF3): 1.1 fold enrichment (6-mer frequency, TF over GST control) | binding signal (ETV1): 1.07 fold enrichment (6-mer frequency, TF over GST control) | binding signal (ERF): 1.1 fold enrichment (6-mer frequency, TF over GST control) | binding signal (ETV3L): 1.07 fold enrichment (6-mer frequency, TF over GST control) | binding signal (ETS2): 1.08 fold enrichment (6-mer frequency, TF over GST control) | binding signal (ETV7): 1.05 fold enrichment (6-mer frequency, TF over GST control) | binding signal (ETV3): 1.08 fold enrichment (6-mer frequency, TF over GST control) | binding signal (ETV6): 1.05 fold enrichment (6-mer frequency, TF over GST control)
